Measurements: PubChem BioAssay (EPA / NIEHS)
The source made the active and inactive calls. Rule for the calls: active = hit-call score of the fitted dose curve at least 0.9, where 1 is the maximum; inactive = score below 0.9.

Experiment: APR_HepG2_StressKinase_1hr: Apredica 1-hour HepG2 Assay for Stress Kinase (AID 2282906)
Conditions: HepG2 stress kinase (phospho-c-Jun) imaging, actives raise or lower the signal
Description: APR_HepG2_1hr is a cell-based, multiplexed-readout assay that uses HepG2, a human liver cell line, with measurements taken at 1 hour after chemical dosing in a 384-well plate.APR_HepG2_StressKinase_1hr is one of 10 assay component(s) measured or calculated from the APR_HepG2_1hr assay. It is designed to make measurements of enzyme activity, a form of enzyme reporter, as detected with fluorescence intensity signals by HCS Fluorescent Imaging technology.Data from the assay component APR_HepG2_StressKinase_1hr was analyzed into 1 assay endpoint. This assay endpoint, APR_HepG2_StressKinase_1hr, was analyzed with bidirectional fitting relative to DMSO as the negative control and baseline of activity. Using a type of enzyme reporter, measures of protein for gain or loss-of-signal activity can be used to understand the signaling at the pathway-level as they relate to the gene . Furthermore, this assay endpoint can be referred to as a primary readout, because this assay has produced multiple assay endpoints where this one serves a signaling function. To generalize the intended target to other relatable targets, this assay endpoint is annotated to the cell cycle intended target family, where the subfamily is stress response.
Cells were treated with dimethyl sulfoxide (DMSO) as a solvent control at a final concentration of 0.5% v/v or with compounds in DMSO with a resulting final DMSO concentration of 0.5% v/v. Compound treatment was done at concentrations of 0.39, 0.78, 1.56, 3.12, 6.24, 12.5, 25, 50, 100, and 200 uM in duplicate on each plate. Cells were treated with compounds for 1, 24, or 72 hr. Carbonyl […] m-chloro-phenylhydrazone (CCCP) and taxol were used as positive controls for mitochondrial function and cytoskeletal stability, respectively; DMSO served as the negative control for this experiment. Cells were fixed by the direct addition of 50 uL formaldehyde in Hank's Balanced Salt Solution (HBSS) to a final concentration of 3.7%. After incubation in the fixation medium for 30 min at room temperature (293-298 K), cells were rinsed twice with HBSS and treated with cell permeabilization buffer (16 uL of 0.5% Triton X-100) for 10 min at room temperature (293-298 K) before labeling. For mitochondrial membrane potential and mitochondrial measurements, pre-fixed cells were incubated with 50 uL of MitoTracker Red CMXRos (Invitrogen) at a concentration of 250 nM for 30 min before fixation. In the remaining cases, post-fixed cells were labeled by incubation with a multiplexed mixture of primary antibodies in HBSS for 60 min at room temperature (293-298 K) to detect immunoreactivity of c-Jun (1:500), phospho-histone H3 (1:100), phospho-histone H2A.x (1:200), p53 (1:400), alpha-tubulin (1:200) and Hoechst 33342 (2 ug/mL). Cells were labeled for multiplexed imaging on two separate plates: a) Hoechst 33342, MitoTracker Red, phospho-histone H3, and alpha-tubulin, and b) Hoechst 33342, phospho-histone H2A.x, and c-Jun. A final rinse with HBSS (50 uL) was performed before analysis. The primary and secondary antibodies for the proteins were phospho-histone H3 (rabbit anti-phospho-histone H3 and FITC-donkey anti-rabbit IgG), phospho-histone H2A.x (mouse anti-phospho-histone H2A.x and FITC-donkey anti-mouse IgG), c-Jun (rabbit anti-phospho-c-Jun and Cy3-donkey anti-rabbit IgG), p53 (sheep anti-p53 and Cy5-donkey anti-sheep IgG), alpha-tubulin (mouse anti-alpha-tubulin and Cy5-donkey anti-mouse IgG). These antibodies are available as the CellCiphr HepG2 assay kit (Millipore).Digital images of each well were captured using a Cellomics ArrayScan VTI (Thermo Scientific Cellomics) (0.8 NA objective, 0.63x optical coupler, and XF-93 filter set) at 20x magnification. The images were acquired using the autofocus feature of the ArrayScan instrument, which entails the following steps. First, the camera focuses on channel 1 (Hoechst 33342), where nuclei are identified. Second, a Z offset of 1 um is used for capturing mitochondria (MitoTracker Red). […]

Structure (SMILES) | outcome | AC50
O=C(Nc1ccccc1)Nc1cnns1 | inactive | 
N#CN | inactive | 
CCC(C)(NC(=O)c1cc(Cl)c(C)c(Cl)c1)C(=O)CCl (stereo not given) |  | 37 µM (active)
Oc1cc(Cl)ccc1Oc1ccc(Cl)cc1Cl | inactive | 
CCOCN(C(=O)CCl)c1c(C)cccc1CC | inactive | 
CNC(=O)Oc1cccc(N=CN(C)C)c1 | inactive | 
CNC(=O)/C=C(\C)OP(=O)(OC)OC | inactive | 
COc1nn(CSP(=S)(OC)OC)c(=O)s1 | inactive | 
CC(C)(C)C(O)C(Oc1ccc(Cl)cc1)n1cncn1 (stereo not given) | inactive | 
N#Cc1c(Cl)c(Cl)c(Cl)c(C#N)c1Cl |  | 1.94 µM (active)
[2H]C1([2H])[n+]2ccccc2-c2cccc[n+]2C1([2H])[2H] | inactive | 
CC1(C)C(C=C(Cl)Cl)C1C(=O)OC(C#N)c1ccc(F)c(Oc2ccccc2)c1 (stereo not given) | inactive | 
O=C(O)CCCOc1ccc(Cl)cc1Cl | inactive | 
CNC(=O)CSP(=S)(OC)OC | inactive | 
CCC(C)Nc1c([N+](=O)[O-])cc(C(C)(C)C)cc1[N+](=O)[O-] (stereo not given) | inactive | 
O=C(O)C(F)(F)C(F)(F)C(F)(F)C(F)(F)C(F)(F)C(F)(F)C(F)(F)F | inactive | 
O=C(O)COc1ccc(Cl)cc1Cl | inactive | 
Clc1ccccc1-c1nnc(-c2ccccc2Cl)nn1 | inactive | 
CCOc1nc(NC)nc(NC(=O)NS(=O)(=O)c2ccccc2C(=O)OC)n1 | inactive | 
CCCN(CCOc1c(Cl)cc(Cl)cc1Cl)C(=O)n1ccnc1 | inactive | 

Structure (SMILES) | outcome | AC50
CCCN(CCC)c1c([N+](=O)[O-])cc(C(F)(F)F)cc1[N+](=O)[O-] | inactive | 
COP(=S)(OC)Oc1ccc(SC)c(C)c1 | inactive | 
Oc1ccc(Cl)cc1Cc1ccccc1 |  | 77.4 µM (active)
COC(=O)c1ccccc1CS(=O)(=O)NC(=O)Nc1nc(OC)cc(OC)n1 | inactive | 
CCc1ccc(C(=O)NN(C(=O)c2cc(C)cc(C)c2)C(C)(C)C)cc1 | inactive | 
COP(=O)(OC)OC=C(Cl)Cl | inactive | 
CCC(C)(C)C(=O)OC1=C(c2ccc(Cl)cc2Cl)C(=O)OC12CCCCC2 | inactive | 
CCS(=O)(=O)c1cccnc1S(=O)(=O)NC(=O)Nc1nc(OC)cc(OC)n1 | inactive | 
COC(=O)c1ccccc1S(=O)(=O)NC(=O)Nc1nc(C)nc(OC)n1 | inactive | 
COC(=O)c1ccccc1S(=O)(=O)NC(=O)N(C)c1nc(C)nc(OC)n1 | inactive | 
O=[N+]([O-])/N=C1\NCCN1Cc1ccc(Cl)nc1 | inactive | 
CC1(c2ccc(Oc3ccccc3)cc2)OC(=O)N(Nc2ccccc2)C1=O (stereo not given) | inactive | 
ClC1C(Cl)C(Cl)C(Cl)C(Cl)C1Cl (stereo not given) | inactive | 
COc1cc(OC)nc(NC(=O)NS(=O)(=O)c2cc(NC=O)ccc2C(=O)N(C)C)n1 | inactive | 
CC(C)N(C(=O)COc1nnc(C(F)(F)F)s1)c1ccc(F)cc1 | inactive | 
CCN(CC)C(=O)SCc1ccc(Cl)cc1 | inactive | 
CN1CSC(=S)N(C)C1 |  | 40.9 µM (active)
C[C@H]1[C@H](c2ccc(Cl)cc2)SC(=O)N1C(=O)NC1CCCCC1 | inactive | 
OCCOc1ccccc1 | inactive | 
CCOC1Oc2ccc(OS(C)(=O)=O)cc2C1(C)C (stereo not given) | inactive | 
